# Screening results deposited in PubChem BioAssay by National Center for Advancing Translational Sciences (NCATS).
# This is a sample that favours compounds with a hit; in the whole collection about 6% have one here.
# Tau ThT inhib: inhibitors of human tau fibril formation, thioflavin T binding. P10636. recombinant tau K18 P301L, heparin-induced fibrillization, ThT fluorescence. Potency, µM (doses to about 57.4 µM), inactives show top-dose activity, negative = inhibition, most hits filed as inhibitors. 2.1% of 270,000 active; further: nearly all actives have a fitted effect of over 55% in size
# Target sequence (P10636 561-689 P618L limits assumed): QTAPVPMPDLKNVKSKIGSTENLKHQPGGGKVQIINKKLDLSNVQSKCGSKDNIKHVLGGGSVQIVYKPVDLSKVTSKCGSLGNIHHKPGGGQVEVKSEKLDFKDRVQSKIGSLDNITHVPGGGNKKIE
#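 Heparin-induced fibrillization of the P301L-mutant K18 repeat-domain fragment of human tau was followed by ThT binding in quantitative high-throughput format.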
# PLK1 PBD block: blocks phosphopeptide binding to human PLK1 polo-box domain; AID 720504; Potency, µM, for inactives: max response, negative = inhibition, usual class: inhibitors; 2.8% of 360,000 active; P53350; Plk1 PBD binding of FITC phosphopeptide, fluorescence polarization; further: series mostly up to about 57 µM; nearly all actives have a fitted effect of over 65% in size
# Tau FP inhib: blocks human tau fibril formation measured by polarization | P10636 | K18 P301L tau heparin fibrillization, Alexa594 FP, 6 h | Potency, µM (doses to about 57.7 µM), inactives show at the top dose activity, negative = inhibition, actives largely listed as inhibitors | 0.39% of 280,000 active | AID 1468; further: nearly all actives have a fitted effect of over 55% in size
#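 FP of Alexa 594-tau after heparin (20 uM) induction. Substrate: human K18 P301L, 15 uM unlabeled, 0.24 uM labeled. Buffer 100 mM sodium acetate pH 7. 6 hr, 37 C.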
# Sfp inh: blocks B. subtilis Sfp PPTase activity; Biochemical Sfp PPTase activity, qHTS; Potency, µM, for inactives: largest response in the series, negative = inhibition, hits mostly inhibitors; 3.5% of 310,000 active; Q9F4F7;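 further: the enzyme is Sfp with the accession as filed and its product quenches rhodamine fluorescence; 0% = enzyme reaction without inhibitor and -100% = no enzyme wells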
#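 Reaction rates are the 30-min fluorescence difference (ex 525, em 598 nm) in wells containing 15 nM Sfp, 5 uM rhodamine-CoA and 12.5 uM BHQ-2-YbbR at pH 7.6 with 10 mM MgCl2.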
# VDR inhibitor: inhibitors of human vitamin D receptor; P11473; VDR-SRC2-3 peptide fluorescence polarization, 2 h; Potency, µM, for the others: max response, negative = inhibition, usual class: inhibitors; 0.93% of 400,000 active; AID 504847
# Target sequence (P11473 whole entry, looked up): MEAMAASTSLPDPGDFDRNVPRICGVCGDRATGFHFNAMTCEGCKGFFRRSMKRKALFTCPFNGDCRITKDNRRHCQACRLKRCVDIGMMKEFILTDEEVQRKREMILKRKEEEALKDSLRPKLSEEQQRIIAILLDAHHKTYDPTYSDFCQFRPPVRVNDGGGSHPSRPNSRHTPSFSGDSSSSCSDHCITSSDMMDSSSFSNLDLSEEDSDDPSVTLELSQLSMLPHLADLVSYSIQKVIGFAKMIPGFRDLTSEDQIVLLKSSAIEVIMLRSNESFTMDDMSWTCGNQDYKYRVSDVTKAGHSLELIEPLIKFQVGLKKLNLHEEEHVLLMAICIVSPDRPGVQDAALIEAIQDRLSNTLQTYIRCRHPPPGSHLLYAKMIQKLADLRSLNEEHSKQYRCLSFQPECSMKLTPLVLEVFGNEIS
#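 Compounds are added to VDR with labelled SRC2-3 coactivator peptide and held 2 h at room temperature. Inhibition of the VDR–peptide interaction is then read as a change in fluorescence polarization.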
# Tau fluor cs: counter-screen for tau fibril formation inhibitors; 0.93% of 280,000 active; AID 1463; tau K18 P301L Alexa594 fluorescence, heparin fibrillization; Potency, µM (series often up to 57.7 µM), for the others: at the highest dose activity change, negative = decrease; further: nearly all actives have a fitted effect of over 55% in size
#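 Human tau K18 P301L (15 uM unlabeled, 0.24 uM Alexa 594-labeled) in 100 mM sodium acetate pH 7 with 20 uM heparin, 6 hr at 37 C. ThT 30 uM added, 1 hr ambient; Alexa 594 FP and total fluorescence read at 555/632 nm.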
# Active calls of the source: *; ? = inconclusive; . = no result given; [ ] = dose if it differs, or a comment. The call rests on the fitted dose curve; in most records, active means well fitted curve in the direction sought with a large enough effect; inconclusive means small, poorly fitted or top-dose-only effect, or another doubt; inactive means no such curve, though single readings can be large; an effect the other way counts as inactive or inconclusive. Unless noted, on the % scale 0 is the no-effect control and ±100 the full control effect; potency means the concentration at half of the fitted maximal effect.
SMILES,Tau ThT inhib,PLK1 PBD block,Tau FP inhib,Sfp inh,VDR inhibitor,Tau fluor cs
CCOc1ccc2nc(Cl)c(C3CC(c4ccco4)=NN3S(C)(=O)=O)cc2c1 (stereo not drawn),-10%,-6%,-5%,-29%,5%,-19%
CCN1CCN(c2cc(C)c3cc(NC(=O)Cc4ccc(OC)c(OC)c4)ccc3n2)CC1,?,-1%,0%,20%,11%,-15%
NS(=O)(=O)c1cccc(NC(=O)CSc2nc3nc(-c4cccs4)cc(C(F)(F)F)c3c(=O)[nH]2)c1,?,34µM*,0%,0%,-14%,-21%
Cc1ccc(-n2nc(C)c3c2OC(N)=C(C#N)C3c2ccco2)cc1 (stereo not drawn),25µM*,?,-11%,-16%,-18%,?
Cc1cccc(NC(=O)CN2C(=O)S/C(=C\c3cc(C)n(C)c3C)C2=O)c1,?,-5%,3%,56µM*,-11%,?
O=C(O)c1sccc1Oc1ccc(F)cc1[N+](=O)[O-],-8%,-12%,7%,20%,3%,-5%
CNC(=O)C(Sc1nc(C)nc2c1oc1ccccc12)C(C)=O (stereo not drawn),-1%,-16%,2%,50µM*,-9%,-8%
COc1cc(/C=C/C(=O)OC2CC3CCC2(C)C3(C)C)ccc1O (stereo not drawn),-9%,-12%,6%,14%,-5%,?
Nc1nc2ncccn2c1-c1ccc(C(F)(F)F)cc1,.,-10%,.,.,.,.
O=C(CSc1ccccc1C(=O)O)NC1CCCCCC1,0%,-1%,-3%,20%,20%,-1%
CCN(CC)S(=O)(=O)c1cccc(-c2n[nH]c(=S)n2/N=C/c2ccc(OC(F)F)cc2)c1,?,?,?,?,-2%,?
COc1cccc(NC(=S)N2CCN(c3ccccn3)CC2)c1,-11%,27µM*,-2%,11%,?,-9%
c1ccc(CNc2nc3ccccc3n2CCN2CCOCC2)nc1,-2%,2%,-3%,89µM*,1%,0%
CCC(=O)Nc1cccc2cccnc12,-1%,-21%,6%,6%,3%,4%
COc1cccc(Cn2c(=O)c(-c3ccccc3)nc3cnc(N(C)C)nc32)c1,.,.,.,?,10%,.
CCCC(c1nnnn1CCOC)N1CCN(c2nc3ccccc3s2)CC1 (stereo not drawn),0%,5.3µM*,-11%,?,?,-13%
O=C(NNC(=S)Nc1ccc(C(=O)O)c(O)c1)c1ccncc1,.,27µM*,.,.,?,.
CCNC(=O)C1(C)CCN1CCC(=O)c1ccc(C)cc1 (stereo not drawn),.,-16%,.,.,.,.
O=C(O)/C=C/C(=O)NCCCc1ccccc1,-3%,27µM*,-3%,15%,-15%,-1%
CC1CCc2nc(NC(=O)C3CCCO3)sc2C1 (stereo not drawn),?,24µM*,-14%,-29%,6%,-17%
CC(=O)N1CC(C)Sc2ccc(S(=O)(=O)NC3CCCCC3C)cc21 (stereo not drawn),.,30µM*,.,12%,-12%,.
COc1cc(CNc2ccc3c(c2)CCC3)cc(OC)c1O,?,?,0%,40µM*,-15%,?
O=C(CS(=O)(=O)c1ccccc1)c1cc2cc(F)ccc2oc1=O,.,15µM*,.,0%,18%,.
C=CCNC(=S)N/N=C/c1ccc(-c2cccc([N+](=O)[O-])c2)o1,3%,-2%,4%,1%,-2%,1%
CCCC(=O)OC[C@@H](OC(=O)CCC)[C@@H](OC(=O)CCC)[C@H](Cn1c2nc(=O)[nH]c(=O)c-2nc2cc(C)c(C)cc21)OC(=O)CCC,.,.,.,18%,?,.
SMILES,Tau ThT inhib,PLK1 PBD block,Tau FP inhib,Sfp inh,VDR inhibitor,Tau fluor cs
COc1ccc(C(=O)CCN2CCC(C)CC2)cc1,.,?,.,-4%,79µM*,.
CCc1ccc(/C=C/C(=O)c2cc(Br)ccc(=O)c2O)cc1,16µM*,21µM*,?,14µM*,20µM*,?
CCOC(=O)c1c(NC(=O)Cn2cnc([N+](=O)[O-])n2)sc2c1CCCC2,-4%,?,2%,-28%,-7%,-29%
O=C(CC1(CC(=O)N2CCOCC2)CCCC1)Nc1ccc(F)cc1,.,-6%,.,.,1%,.
COc1ccc(Cc2nnc(NCCO)[nH]c2=O)cc1,.,4%,.,9%,-3%,.
Cc1cccc(C)c1NC(=O)C(C1CC1)n1c(-c2ccc(-c3ccccc3)cc2)nc2ccccc21 (stereo not drawn),.,5%,.,.,.,.
O=C(CCc1nnc(Cc2c[nH]c3ccccc23)o1)NC1CCCC1,-10%,-14%,-5%,3%,0%,-11%
O=c1c2cc(NC(=S)N3CCC(N4CCCCC4)CC3)ccc2nc2n1CCCCC2,-1%,3%,0%,79µM*,-3%,-7%
O=C(Cn1cccc1C(=O)c1ccccc1)NCCc1ccc(Cl)cc1,.,24µM*,.,8%,-17%,.
O=c1c(CCc2ccccc2)nc2cnc(Oc3ccccc3)nc2n1C[C@H]1CCCO1,.,.,.,-14%,-24%,.
CCOC(=O)COc1ccc(C(=O)c2ccccc2)c(O)c1,-7%,-3%,6%,-12%,19%,-8%
O=C1C=CC(=O)C2=C1C1c3ccccc3C2c2ccccc21,20µM*,.,35µM*,3.2µM*,.,?
CCN(Cc1ccccc1)Cc1c(O)ccc2oc(C)c(C(=O)Nc3ccccc3C)c12,-10%,.,11%,.,4%,-17%
CCOC(=S)SCC(=O)Nc1nc(C)c(C)s1,?,?,-6%,56µM*,?,-5%
COc1ccc(-c2coc3c(C)c4oc(=O)c(CC(=O)O)c(C)c4cc23)cc1,.,-18%,.,-1%,1%,.
COC(=O)CCC(NC(=O)c1cc(-c2ccc3c(c2)OCCO3)oc1C)C(=O)OC (stereo not drawn),-18%,-30%,13%,35µM*,-13%,-11%
O=C(Nc1ccc(Oc2ccc(NC(=O)Nc3ccc([N+](=O)[O-])cc3)cc2)cc1)Nc1ccc([N+](=O)[O-])cc1,6.3µM*,?,25µM*,16%,-11%,4.5µM*[quencher]
O=C(Cc1ccc(Br)cc1)Nc1ccc(S(=O)(=O)NCC2CCCO2)cc1 (stereo not drawn),-7%,24µM*,-11%,26%,?,?
O=S(=O)(c1ccccc1)N(F)S(=O)(=O)c1ccccc1,.,27µM*,.,.,-26%,.
COC(=O)c1cc(N/C(N)=N/c2nc(C)cc(C)n2)cc(C(=O)OC)c1,.,1%,.,.,.,.
Cc1cc(O)c(C(C)C)cc1N=Cc1ccc([N+](=O)[O-])cc1,.,-23%,.,.,50µM*,.
CCC(C(=O)OCC(=O)NC(=O)NC(C)(C)C)c1ccccc1 (stereo not drawn),-5%,27µM*,10%,8%,-21%,-5%
